Reference: PubChem BioAssay AID828 (The Scripps Research Institute Molecular Screening Center, 2007)
The campaign covered roughly 140,000 compounds. About 550 (0.39%) were called active. The sample holds actives, similar compounds and a random draw of the others, so the mix is not that of the screen. A number with no mark means an inactive call. Rule as the data show it: active = inhibition above about 27%; inactive = the rest.

biological target: Galanin receptor type 2 (Homo sapiens) (UniProt O43603); assay: blockers of human galanin receptor 2 – cell-based, primary screen (AID 828); details: GALR2-expressing cells, antagonist mode; at 4 µM; stronger effect = higher value;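 also: cells stimulated with galanin 1-16 at roughly its EC80; 0% = agonist challenge control and 100% = basal control without agonist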
Sequence (O43603 whole entry, looked up): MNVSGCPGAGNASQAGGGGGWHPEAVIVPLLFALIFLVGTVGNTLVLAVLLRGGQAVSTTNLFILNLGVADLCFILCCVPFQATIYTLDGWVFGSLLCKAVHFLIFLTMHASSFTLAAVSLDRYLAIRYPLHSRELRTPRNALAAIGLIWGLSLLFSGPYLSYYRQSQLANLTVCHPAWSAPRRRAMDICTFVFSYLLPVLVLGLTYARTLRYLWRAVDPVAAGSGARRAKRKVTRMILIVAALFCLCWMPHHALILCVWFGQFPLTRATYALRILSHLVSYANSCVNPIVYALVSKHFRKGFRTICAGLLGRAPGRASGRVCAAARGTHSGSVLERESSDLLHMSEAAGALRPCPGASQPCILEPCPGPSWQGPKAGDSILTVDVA

| SMILES | inhibition |
| --- | --- |
| Cc1cc(Br)ccc1SCC(=O)OCC(=O)NCc1ccc2c(c1)OCO2 | 1.98% |
| O=C(COC(=O)C1CC2C=CC1C2)Nc1ccccc1 (stereo not given) | -0.08% |
| Cc1cccc(-c2nc3ccccc3c(=O)n2NC(=O)Cc2ccc(Cl)cc2)c1 | -8.75% |
| CCN1CCCC1CNc1ncnc2c1[nH]c1ccc(F)cc12 (stereo not given) | 13.1% |
| COC(=O)C(NC(=O)c1ccc(OC)cc1)(Nc1ncc(S(=O)(=O)c2ccc([N+](=O)[O-])cc2)s1)C(F)(F)F (stereo not given) | -4.68% |
| Cc1cc(C)cc(NS(=O)(=O)c2ccc(Oc3ncc(C(F)(F)F)cc3Cl)cc2)c1 | -0.6% |
| CCCn1nc(C(=O)Nc2ccc3nc(C)sc3c2)c2ccccc2c1=O | -3.02% |
| Cc1ccc(/C=N\n2c(-c3ccccc3)n[nH]c2=S)s1 | 5.78% |
| CCN(C(=O)COC(=O)c1cc(NS(=O)(=O)c2ccc(Cl)c([N+](=O)[O-])c2)ccc1O)C1CCCCC1 | -12.1% |
| Cc1ccc(S(=O)(=O)c2ccc(Oc3ccccc3)cc2)cc1 | -10.2% |
| CCOC(=O)c1c(NC(=S)NC(=O)/C=C/c2cccs2)sc(C)c1C | -8.3% |
| Fc1ccc(N2N=C(c3cccs3)CC2c2ccco2)c(F)c1 (stereo not given) | -13.2% |
| O=C(NCCc1ccccc1)C1CCC(Cn2c(=O)c3ccccc3n(Cc3cccnc3)c2=O)CC1 (stereo not given) | -3.73% |
| O=C(/C=C/Sc1ncn[nH]1)c1ccc(Cl)cc1 | 36.3% (active) |
| COC(=O)Cc1cc(=O)oc2c(C)c(O)ccc12 | 39.2% (active) |
| Nc1nc(CC(=O)CSc2ccc(Cl)cc2)nc(Nc2ccc(F)cc2)n1 | 5.35% |
| Cc1ccc(F)cc1NC(=O)Cc1nn(C)c(=O)c2ccccc12 | 39.3% (active) |
| CCCCN(CC)C(=O)c1ccc2c(c1)OCO2 | -4.88% |
| Cc1ccc(-c2nc3ccccc3[nH]2)cc1N | 4.32% |
| CN(C)S(=O)(=O)c1cccc(NC(=O)COC(=O)C2(c3ccccc3F)CCCC2)c1 | 31.7% (active) |

| SMILES | inhibition |
| --- | --- |
| O=C(/C=C\c1cn(-c2ccccc2)nc1-c1cccs1)N1CCOCC1 | 13.8% |
| CC(C)COP(=O)(c1ccc(N(C)C)cc1)C(Nc1ccccc1)c1cccnc1 (stereo not given) | 3.84% |
| N#Cc1cccc(NC(=O)COC(=O)c2ccccc2C(=O)c2ccc(Cl)c([N+](=O)[O-])c2)c1 | 68.1% (active) |
| CCOC(=O)/C(N=Nc1cc(C(=O)O)cc(C(=O)O)c1)=C(\O)CCl | -4.09% |
| Nc1nc(SCC(=O)NCCN2CCOCC2)nc2sc3c(c12)CCC3 | 15.2% |
| O=C(CN1CCc2ccccc21)NC(c1ccccc1)c1ccccc1 | -11.2% |
| COc1ccc(Cl)cc1NC(=O)[C@@H]1CCCN1C(=O)c1cccs1 | -3.13% |
| COC(=O)c1ccccc1SC1CC(=O)N(c2cccc(C)c2)C1=O (stereo not given) | 10.2% |
| NS(=O)(=O)c1ccc(CCNC(=S)Nc2ccc(S(N)(=O)=O)cc2)cc1 | 5.94% |
| CC1CCCN(S(=O)(=O)c2ccc(N(C(=O)c3cnccn3)C(C(=O)NC3CCCCC3)c3cccs3)cc2)C1 (stereo not given) | 8.87% |
| O=C(Oc1ccc([N+](=O)[O-])cc1)c1ccc(Cl)c(S(=O)(=O)N2CCCCC2)c1 | -9.96% |
| CCOC(=O)C1(S(=O)(=O)c2ccccc2)CCN(Cc2ccccc2)CC1 | -2.88% |
| Cc1ccc(NN=C2C(=O)OC(C)(C)OC2=O)c(C)c1 | 4.74% |
| CC(=O)N/C(=C/c1ccc(OC(F)F)cc1)C(=O)O | -1.23% |
| O=C(COc1cccc(F)c1)Oc1ccc(C(=O)c2ccccc2)cc1 | 5.19% |
| COc1ccc(CNC(=O)CN(Cc2ccc(Cl)cc2)S(C)(=O)=O)cc1 | -0.09% |
| CCc1ccc(C2C(C#N)=C(N)N(N(C)C)C3=C2C(=O)CCC3)s1 (stereo not given) | -4.14% |
| C=CCNC(=O)/C(=C\c1cccc([N+](=O)[O-])c1)NC(=O)c1ccccc1 | 3.63% |
| COc1cc(C(=O)NCc2nnc(SCC(=O)Nc3nc4ccc(C)cc4s3)o2)cc(OC)c1OC | -19.9% |
| O=C1CCCN1CCCNc1ncnc2c1[nH]c1ccccc12 | 22.8% |
